Results: PubChem BioAssay (NCI)
The panel holds about 83,000 compounds, 20% with a hit somewhere; the sample as a whole holds those more often.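 Plates (96-well) were seeded with cells, treated with compound at one concentration, and incubated for 48 hours before percent growth was determined.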 Values without a mark were called inactive. Activity calls are given as the source filed them. How the source made its calls: active means growth percent below 10; inactive means the rest.

What was measured:
Test in all cases: NCI-60 one-dose screen, 48 h (100 = growth as untreated, 0 = no growth, -100 = all killed)
Details in all cases: 10 µM unless noted
[1] = test system: SR leukemia
[2] = test system: RPMI-8226 leukemia
[3] = test system: OVCAR-8 ovarian
[4] = test system: OVCAR-5 ovarian
[5] = test system: OVCAR-4 ovarian
[6] = test system: SK-OV-3 ovarian
[7] = test system: IGROV1 ovarian
[8] = test system: OVCAR-3 ovarian
[9] = test system: HS 578T breast
[10] = test system: NCI/ADR-RES ovarian
[11] = test system: T-47D breast
[12] = test system: MDA-MB-435 melanoma
[13] = test system: SW-620 colon
[14] = test system: MCF7 breast
[15] = test system: HCT-116 colon
[16] = test system: HCC-2998 colon
[17] = test system: KM12 colon
[18] = test system: BT-549 breast

SMILES	growth [1]	growth [2]	growth [3]	growth [4]	growth [5]	growth [6]	growth [7]	growth [8]	growth [9]	growth [10]	growth [11]	growth [12]	growth [13]	growth [14]	growth [15]	growth [16]	growth [17]	growth [18]
N#Cc1c(N2CCOCC2)nc(=S)[nH]c1-c1ccccc1	53.1%	73.6%	81.8%	71.7%	77.3%	64.4%	29.1%	66.8%	26.8%	80.9%	37.3%	82.2%	82.1%	56.6%	86.6%	79.1%	77.6%	
Cn1cc(-c2nn3cc(-c4ccccc4)nc3s2)c2ccccc21	13.2%	91.2%	89.4%	70.5%	63.6%	68.7%	52.1%	72.7%	62.3%		59.6%	-1.83% (active)	43.7%	55.6%	69.3%			78.1%
Cc1ccccc1OCC(O)COc1ccccc1C	114%	107%	91.1%	103%	104%	108%	85.1%	114%	117%	111%	88.7%		103%	90.7%	103%	573%	103%	
CCN1C(=O)N(CC)C2C1NN=c1s/c(=C3\C(=O)N(CCc4ccccc4)c4ccccc43)c(=O)n12 (configuration not stated)	10.7%	8.77% (active)	13.5%	20.6%	38.3%	32.3%	18.9%	-16.9% (active)	5.14% (active)		44.4%	-40.9% (active)	23.1%	11.6%	2.18% (active)	13.2%	13.9%	14.2%
O=C(N/N=C/c1ccc(Cl)cc1Cl)c1ccc2nc(-c3ccc(Cl)cc3)[nH]c2c1	-24.2% (active)	2.83% (active)	14.2%	23.7%	-17.9% (active)	49.8%	-27.4% (active)	-52.9% (active)	33%		-13.1% (active)	38.8%	-28.3% (active)	-20% (active)	-1.88% (active)	3.69% (active)	-29.1% (active)	113%
CCN=C1C=CC(=C(c2ccc(N(C)C)cc2)c2ccc(N(C)C)cc2)c2ccccc21	3.56% (active)	-22.9% (active)	-8.37% (active)	4.09% (active)	16.3%	-35.2% (active)	-7.04% (active)	-60.9% (active)	-29.8% (active)		-22.8% (active)	-35.2% (active)	-9.44% (active)	-9.8% (active)	-51.6% (active)	-40.8% (active)	-86.1% (active)	-35.2% (active)
COc1ccc(C2CC(c3ccc(Nc4nc(Nc5ccc(F)cc5)nc(Nc5ccc(F)cc5)n4)cc3)=NN2C(C)=O)cc1 (configuration not stated)	16.4%	7.18% (active)	90.3%	87.6%	98.1%	131%	101%	97.9%	111%		69.8%	92.1%	101%	98.9%	93.5%	37.6%	95.3%	96.2%
CN(C)c1ccc(C(=NO)c2ccc(N(C)C)cc2)cc1	12.7%	49.5%	39.4%	81.4%	71.3%	57.7%	51.9%	-15.1% (active)	51.1%		45.8%	-43.2% (active)	13.4%	32.6%	18.5%	58.6%	13.6%	53.4%
Cc1nn(-c2ccccc2)c(/N=C/N(C)C)c1/C=C/C(=O)c1ccc(Cl)cc1	23.4%	6.91% (active)	101%	81.7%	98.3%	111%	81.2%	103%	92.2%		101%	98.4%	93.3%	85.9%		101%	101%	87.3%
Cc1cccc(N2CCN(C(=S)c3ccc4c(c3)OCO4)CC2)c1	16.9%	20%	27.6%	50.3%	66.6%	19.2%	31.3%	-33.9% (active)	-27.7% (active)		32.9%	-20.9% (active)	8.2% (active)	12.5%	13.6%	13.2%	21.5%	32.9%
O=C(O)c1cccc(N/C=C/C(=O)c2cc3cc(Br)ccc3oc2=O)c1	105%	101%	105%	98.8%	95.1%	98.9%	106%	95.8%	94.7%		90.5%	96.5%	98.1%	88.4%	93.3%	105%	95.8%	86.1%
CC1(C)C2CC=C(/C=N/NC(=O)C3CCC(=O)N3)C1C2 (configuration not stated)	116%	103%	105%	107%	101%	106%	109%	112%	104%		107%	106%	104%	99.1%		119%	106%	105%
C=C(CO)[C@@H]1CC[C@]2(COC3CCCCO3)CC[C@]3(C)[C@H](CC[C@@H]4[C@@]5(C)C=C(C=O)C(=O)C(C)(C)[C@@H]5CC[C@]43C)[C@@H]12 (some centres not stated)	-49.9% (active)	-35% (active)	-69% (active)	-75.5% (active)	-63.8% (active)	-95.8% (active)	-78.8% (active)	-68.8% (active)	-52.3% (active)	-37.5% (active)	-80.3% (active)	-83.9% (active)	-64.6% (active)	-73.2% (active)	-89.3% (active)		-43% (active)	
COc1ccc(Nc2ncc(C(N)=O)c(NCCCNC(=O)C3CCC3)n2)cc1	65.1%	72.9%	62.6%	109%	81%	36.6%	66.8%	88.8%	71.5%		102%	84%	50.9%	64%	54%		29.3%	24.5%
O=C1/C(=C/c2ccccc2)CN(C(=O)c2cccnc2)C/C1=C\c1ccccc1	4.69% (active)	-19.6% (active)	12.4%	10.8%	43.8%	40.2%	2.89% (active)	-16.2% (active)	21.4%		9% (active)	-27.7% (active)	-54.4% (active)	0.394% (active)	-87.6% (active)	-83.5% (active)	-40.1% (active)	-53.3% (active)
O=C(c1ccc(Cl)cc1Cl)N1c2ccccc2Sc2ccccc21	32.2%	55.3%	50.7%	71.4%	81.9%	69.1%	60.9%	58.9%	95.9%		67.3%	47.9%	38.3%	52.4%	22.8%	64.6%	49.8%	54.6%
Clc1ccc(-c2nc(-c3c[nH]c4ncccc34)cs2)cc1	85.4% [100 µM]	91.4% [100 µM]	29.7% [100 µM]	73.7% [100 µM]	28.3% [100 µM]	29.3% [100 µM]	72.7% [100 µM]	68.7% [100 µM]	44.3% [100 µM]	41.2% [100 µM]	62.4% [100 µM]	89.2% [100 µM]	74.3% [100 µM]	66.7% [100 µM]	38.6% [100 µM]	90.2% [100 µM]	76.1% [100 µM]	
